# Screens as filed in PubChem.
# An excerpt weighted towards active compounds, which were near 18% of everything screened.
# DT40 TDP1 CPT = qHTS for Inhibitors of human tyrosyl-DNA phosphodiesterase 1 (TDP1): qHTS in cells in presence of CPT; chicken DT40 Tdp1-/-;hTDP1 cells + 20 nM CPT, ATP luminescence, 48 h; Potency, µM (series often up to 46.2 µM), for inactives: at the top dose activity change, negative = growth inhibition, most hits filed as inhibitors; actives 12% (n = 420,000); also: potency is read from the fitted curve at half-maximal effect; nearly all actives have a fitted effect of over 55% in size
#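 Chicken DT40 Tdp1-/- cells complemented with human TDP1, 400 cells/well, exposed to compounds plus 20 nM camptothecin for at least 48 h at 37 C; viability read as ATP content by CellTiter-Glo luminescence.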
# Six1-Eya2 blk = qHTS Assay for Inhibitors of the Six1/Eya2 Interaction; Homeobox protein SIX1 (Homo sapiens) + Protein phosphatase EYA2 (Homo sapiens), …; AlphaScreen GST-Six1/His-Eya2 binding, biochemical; hits give low values; activity change, % (concentration not given with the values); actives 0.56% (n = 360,000); in the data active = activity change below about -65%; inconclusive = mostly about -30% to -63%
# Target sequence (O00167 whole entry, looked up): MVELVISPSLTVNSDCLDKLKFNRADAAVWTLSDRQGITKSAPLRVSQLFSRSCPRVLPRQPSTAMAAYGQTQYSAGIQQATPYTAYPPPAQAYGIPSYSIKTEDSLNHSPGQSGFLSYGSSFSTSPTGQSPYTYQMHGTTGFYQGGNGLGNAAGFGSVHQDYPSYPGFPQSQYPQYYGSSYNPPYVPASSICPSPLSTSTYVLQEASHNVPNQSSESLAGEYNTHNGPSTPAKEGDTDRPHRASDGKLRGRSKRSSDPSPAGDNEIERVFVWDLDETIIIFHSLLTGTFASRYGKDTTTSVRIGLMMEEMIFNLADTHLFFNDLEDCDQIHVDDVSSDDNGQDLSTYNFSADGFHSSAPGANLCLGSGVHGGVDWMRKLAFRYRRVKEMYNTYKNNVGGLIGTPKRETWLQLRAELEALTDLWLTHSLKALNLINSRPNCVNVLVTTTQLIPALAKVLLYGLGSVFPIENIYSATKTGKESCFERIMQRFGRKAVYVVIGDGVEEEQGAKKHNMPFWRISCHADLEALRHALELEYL
# Target sequence (Q15475 whole entry, looked up): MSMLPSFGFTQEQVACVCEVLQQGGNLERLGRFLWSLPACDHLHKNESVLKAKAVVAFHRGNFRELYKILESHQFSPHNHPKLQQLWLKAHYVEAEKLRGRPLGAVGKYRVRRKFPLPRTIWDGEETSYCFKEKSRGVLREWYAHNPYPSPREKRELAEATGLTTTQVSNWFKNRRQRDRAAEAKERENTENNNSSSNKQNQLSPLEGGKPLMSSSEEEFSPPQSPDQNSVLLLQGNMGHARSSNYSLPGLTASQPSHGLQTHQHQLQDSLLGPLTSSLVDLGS
#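 AlphaScreen luminescence read after one hour at 37 °C in darkness. Pin-transferred compounds met GST-Six1 and His-Eya2 protein (5X stock 250 nM/500 nM) plus glutathione donor and Ni-chelate acceptor beads (5X, 50 ug/mL).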
# TDP1 block = qHTS Assay for Inhibitors of Tyrosyl-DNA Phosphodiesterase (TDP1); Tyrosyl-DNA phosphodiesterase 1 (Homo sapiens), Q9NUW8; recombinant TDP1, AlphaScreen DNA substrate cleavage; Potency, µM (series often up to 130 µM), inactives show top-dose activity change, negative = inhibition, most hits filed as inhibitors; actives 0.28% (n = 350,000); AID 485290, 2010; also: potency is read from the fitted curve at half-maximal effect; nearly all actives have a fitted effect of over 40% in size
#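 Recombinant human Tdp1 (E. coli-expressed, 1 nM final) preincubated with compounds 15 min at room temperature, then 5'-biotin/3'-phosphotyrosine-FITC DNA substrate (15 nM final) added for 5 min. AlphaScreen beads (10 ug/ml final) added 10 min; cleavage lowers signal.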
# CtBP-E1A blk = qHTS Assay for Inhibitors of the CtBP/E1A Interaction. activity change, % (concentration not given with the values). CtBP / adenovirus E1A interaction (AlphaScreen). actives 0.49% (n = 340,000). AlphaScreen GST-E1A/His-CtBP binding, 1536-well; hits give low values; in the data active = activity change below about -65%; inconclusive = mostly about -30% to -63%
#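 In 5 uL wells, 23 nL compound meets equimolar GST-E1A and His-CtBP (5X stock 125 nM each) for 2 h, 37 °C. Beads (5X, 50 ug/mL) then 1 h, 37 °C, dark.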
# IL1B secr inh = qHTS for Inhibitors of Inflammasome Signaling: IL-1-beta AlphaLISA Primary Screen; THP-1 LPS/ATP IL-1B secretion, AlphaLISA, 16 h; hits give low values; activity change, % at 57.5 µM; actives 4.7% (n = 360,000); AID 743279, 2014; in the data active = activity change below about -50%; inconclusive = mostly about -30% to -49%
#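 Secreted IL-1B measured by AlphaLISA bead assay after 16 h compound exposure of THP-1 cells; compounds (final up to 57.5 uM) added 1 h before LPS (250 ng/mL) and ATP (1.25 mM) stimulation; lower signal means less secretion.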
# TDP1 cell noCPT = qHTS for Inhibitors of human tyrosyl-DNA phosphodiesterase 1 (TDP1): qHTS in cells in absence of CPT. actives 15% (n = 420,000). DT40 Tdp1-/- hTDP1 cells, no CPT, ATP luminescence, 48 h. Potency, µM (top dose mostly 46.2 µM), for the others: at the highest dose activity change, negative = growth inhibition, actives largely listed as inhibitors. AID 686978, 2013; also: potency is read from the fitted curve at half-maximal effect; nearly all actives have a fitted effect of over 55% in size
#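 Growth of hTDP1-complemented DT40 Tdp1-knockout cells is measured by ATP luminescence after at least 48 hr compound exposure at 37 °C, with DMSO substituting for the 20 nM CPT used in the parallel screen.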
# An asterisk follows results filed as active; ? = inconclusive; · = no result given; [ ] = remark or other dose. Unless noted, calls follow the shape of the dose curve; as a rule, active = well fitted curve in the direction sought with a large enough effect; inconclusive = small, poorly fitted or top-dose-only effect, or another doubt; inactive = no such curve, though single readings can be large; an effect the other way counts as inactive or inconclusive. % is scaled to controls: 0 for no effect and ±100 for the full control effect.
SMILES,DT40 TDP1 CPT,Six1-Eya2 blk,TDP1 block,CtBP-E1A blk,IL1B secr inh,TDP1 cell noCPT
Cc1ccc(C(=O)N2CCN(c3ccccc3)CC2)cc1NC(=O)c1nsc2ccccc12,21µM*,·,8%,·,·,?
CC(N)c1csc(Nc2ncccn2)n1 (stereo not drawn),-11%,-84*,·,-88*,1,?
Cc1c(Nc2nc(-c3ccc(Cl)cc3)cs2)c(=O)n(-c2ccccc2)n1C,?,-4,-1%,-14,?,10µM*
CCCCNS(=O)(=O)c1ccc(NC(=O)C2CCCO2)cc1 (stereo not drawn),-26%,1,3%,6,12,?
O=C(Nc1nc2ccccc2[nH]1)C1CCN(C(=O)c2ccc(F)cc2)CC1,2%,-3,-21%[0.505 µM],-8,-10,-25%
CC(=O)Nc1ccc(NC(=O)CSc2ncc(C(=O)Nc3ccc(F)cc3)c(=O)n2C)cc1,18µM*,0,-10%,-23,-59*,21µM*
OC(COc1ccc(F)cc1Cl)CN1CCC(Cc2ccccc2)CC1 (stereo not drawn),?,-13,·,·,-61*,21µM*
Cc1ccc(-n2nc(C)c3c2OC(N)=C(C#N)C3c2ccc(F)cc2)cc1 (stereo not drawn),?,-5,5%,-10,5,?
Cc1ccc(-c2nn(-c3ccccc3)cc2C=C2SC(=S)N(CCS(=O)(=O)O)C2=O)cc1,-23%,?,·,?,-3,?
CCCCCCCCCC[n+]1ccc(/C=C/c2c(C)[nH]c3ccccc23)c2ccccc21,0.79µM*,·,·,·,·,1µM*
CCCCOC(=O)/C(C#N)=C\c1ccc(-c2ccc(Cl)cc2)o1,-13%,·,1%[2.28 µM],·,·,?
CN(C)Cc1c(C(=O)Nc2ccccc2)[nH]c2ccccc12,?,-1,0%,1,28,?
CN(C)CCn1c2c(c(SCC(=O)Nc3cccc4ccccc34)nc1=O)CCCC2,?,-20,6%,-3,-8,?
CCN(CC)C(=O)[C@H]1CC(CC(=O)NC/C=C(\C)CCC=C(C)C)C(=O)N2CCc3c([nH]c4ccccc34)[C@]12C (stereo partly drawn),23µM*,-14,1%,-12,?,?
Cn1c(=O)n(C)c2cc(N3CCCCC3)c(NC(=O)c3cccc(Cl)c3)cc21,?,8,3%,-2,36,-25%
CCCCCCSc1cccc(-c2nc3cc(C)ccn3c2NC2CCCCC2)c1,21µM*,6,-1%,-1,-74*,16µM*
COc1cc(/C=N/NC(=O)CC23CC4CC(CC(C4)C2)C3)cc(Br)c1OCC(=O)N(C)C,21µM*,0,2%,-2,-25,18µM*
O=S(=O)(N=S(N1CCCCC1)N1CCCCC1)c1ccccc1,9.2µM*,1,6%,5,0,?
Cc1cccc(-c2ccc(O)cc2CN2CCN(c3ncc(Cc4ccccc4)cn3)CC2)c1,?,-14,·,0,-7,21µM*
CC(C)(C)CN1C(N)=NC[C@H]1Cc1ccc(O)cc1,?,0,-2%,5,12,?
COc1cc(CNC(=O)c2cc(-c3cc(Cl)ccc3OC)n[nH]2)cc(OC)c1,?,-7,·,-16,-9,?
Cc1cc(C)cc(C(=O)NC(=S)Nc2ccc3c(c2)OCCO3)c1,16µM*,?,8%,-2,-16,?
COc1ccc2oc(C(=O)NCc3cc(OC)c(OC)cc3OC)c(C)c2c1,23µM*,-15,15%,-24,-14,16µM*
Cc1[nH]nc(SCC(=O)NCc2ccccc2)c1[N+](=O)[O-],16%,-4,5%,4,27,-4%
O=C(CSCCS(=O)(=O)c1ccc(Cl)cc1)Nc1ccccc1,-14%,16,-3%,0,-8,-24%
SMILES,DT40 TDP1 CPT,Six1-Eya2 blk,TDP1 block,CtBP-E1A blk,IL1B secr inh,TDP1 cell noCPT
O=C(CC1(O)C(=O)N(C/C=C/c2ccccc2)c2ccccc21)c1ccccn1 (stereo not drawn),1.3µM*,-2,5%,3,34,0.89µM*
CCCCOc1[nH]c2nc(-c3ccco3)n(Cc3ccco3)c(=N)c2c1C#N,?,-19,-5%,-14,-82*,23µM*
CCc1cccc(CC)c1N1C(=O)CSCC1=O,-3%,-3,·,0,0,-7%
Cc1ccc(S(=O)(=O)c2ccc(NN)cc2)cc1,?,9,10%,4,-25,?
COc1ccc(/C=C/C(=O)Nc2ccccc2F)cc1S(=O)(=O)N1CCOCC1,?,-1,0%,?,-88*,-17%
COc1ccc(-n2cnnc2SCc2ncc(-c3ccccc3)o2)cc1,-14%,-4,5%,3,4,-27%
Cc1sc2ncnc(NCC(c3ccccc3)N(C)C)c2c1C (stereo not drawn),?,-4,-10%,-4,?,?
